The values that follow come from PubChem BioAssay.

Active and inactive are the calls of the source.

For assay [1], the system named is Plasmodium falciparum Sir2 (PF13_0152, Sir2A). Put plainly: Plasmodium falciparum Sir2A binding compounds – biochemical, small-molecule microarray, 635 nm fluorescence, primary screen (AID 1098).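 Also: score merges spot fluorescence intensity with its signal-to-noise ratio.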 Particulars: fluorescence 635 nm, higher = more signal.
A short description of assay [2]: probe aDKK1 binding to arrayed compounds – biochemical, biotinylated probe, 635/667 nm fluorescence, primary screen (AID 1099).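 Also: score merges 667nm spot fluorescence with signal to noise across triplicate slides.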 Particulars: small-molecule microarray, higher = more signal.
The nature of assay [3]: probe aCHRDL2 binding to arrayed compounds – biochemical, biotinylated probe, 635/667 nm fluorescence, primary screen (AID 1100). Particulars: small-molecule microarray, higher = more signal.
Assay [4] can be described thus: change in splice reporter luminescence, either direction, cell-based, HEK293, spliceosome inhibition project, primary screen (AID 1101).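 Also: HEK293 cells carrying a splicing-competent luciferase reporter gene; test concentration not given here.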 Particulars: HEK293 splicing luciferase reporter, 24 h, higher = more signal, called active from +8 up or from −8 down. In general terms: In a reporter assay the amount or activity of a reporter protein is the signal.
For assay [5], the target named is Fibroblast growth factor 10 (Homo sapiens) (UniProt O15520). Put plainly: compounds binding fibroblast growth factor 10 – biochemical, small-molecule microarray, 635 nm fluorescence, primary screen (AID 1102). Particulars: FGF10 binding, fluorescence 635 nm, higher = more signal.
Sequence of Fibroblast growth factor 10 (Homo sapiens) (O15520 whole entry, looked up): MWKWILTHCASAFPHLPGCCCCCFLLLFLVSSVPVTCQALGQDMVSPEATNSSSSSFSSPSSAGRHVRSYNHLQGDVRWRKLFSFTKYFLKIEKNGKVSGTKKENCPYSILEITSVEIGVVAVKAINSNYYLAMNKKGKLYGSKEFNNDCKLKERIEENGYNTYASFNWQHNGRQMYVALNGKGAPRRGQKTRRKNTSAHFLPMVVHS
The subject of assay [6] is glycogen synthase kinase-3 (GSK3A per assay name; protocol says GSK3B). Kind of assay: compounds binding glycogen synthase kinase-3 – biochemical, small-molecule microarray, 635 nm fluorescence, GSK3A, primary screen (AID 1103). Also: the record names both GSK3A and GSK3B. Particulars: fluorescence 635 nm, higher = more signal.
The target in assay [7] is Epidermal growth factor receptor (Homo sapiens) (UniProt P00533). Put plainly: compounds binding epidermal growth factor receptor – biochemical, small-molecule microarray, 635 nm fluorescence, primary screen (AID 1104).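 Also: score merges 667 nm emission intensity with spot signal to noise over triplicate slides.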 Particulars: EGFR binding, higher = more signal.
Sequence of Epidermal growth factor receptor (Homo sapiens) (P00533 whole entry, looked up): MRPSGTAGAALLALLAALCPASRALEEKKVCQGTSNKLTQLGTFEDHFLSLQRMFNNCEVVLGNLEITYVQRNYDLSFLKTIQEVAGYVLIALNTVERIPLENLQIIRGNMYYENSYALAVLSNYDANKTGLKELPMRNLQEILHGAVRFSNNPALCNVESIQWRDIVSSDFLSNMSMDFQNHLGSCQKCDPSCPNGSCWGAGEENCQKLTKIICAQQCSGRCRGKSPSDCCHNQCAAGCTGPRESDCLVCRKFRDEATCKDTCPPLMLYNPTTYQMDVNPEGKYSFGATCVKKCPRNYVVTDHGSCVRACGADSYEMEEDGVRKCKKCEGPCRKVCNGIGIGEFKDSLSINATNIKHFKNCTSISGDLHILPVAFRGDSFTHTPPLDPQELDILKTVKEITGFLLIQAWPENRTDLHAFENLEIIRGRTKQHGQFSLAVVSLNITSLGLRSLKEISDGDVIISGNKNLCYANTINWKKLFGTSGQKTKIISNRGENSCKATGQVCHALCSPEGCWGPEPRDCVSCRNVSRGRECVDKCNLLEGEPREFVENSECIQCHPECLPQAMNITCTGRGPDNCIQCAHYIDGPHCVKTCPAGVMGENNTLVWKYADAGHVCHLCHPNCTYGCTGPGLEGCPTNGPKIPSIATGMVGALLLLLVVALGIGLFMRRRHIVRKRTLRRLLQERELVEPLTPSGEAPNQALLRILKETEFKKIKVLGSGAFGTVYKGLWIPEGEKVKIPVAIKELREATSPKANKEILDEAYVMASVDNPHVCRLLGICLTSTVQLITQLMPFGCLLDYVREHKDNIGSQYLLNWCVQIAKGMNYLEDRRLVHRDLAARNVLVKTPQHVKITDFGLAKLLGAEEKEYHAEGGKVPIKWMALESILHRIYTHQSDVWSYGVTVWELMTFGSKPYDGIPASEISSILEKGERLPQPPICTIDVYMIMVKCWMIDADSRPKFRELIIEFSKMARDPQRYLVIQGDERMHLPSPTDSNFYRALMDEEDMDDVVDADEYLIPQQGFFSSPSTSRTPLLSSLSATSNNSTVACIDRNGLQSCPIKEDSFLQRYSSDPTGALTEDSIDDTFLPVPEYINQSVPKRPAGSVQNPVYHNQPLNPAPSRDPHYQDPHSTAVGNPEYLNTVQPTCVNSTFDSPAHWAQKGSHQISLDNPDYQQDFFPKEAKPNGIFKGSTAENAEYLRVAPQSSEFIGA
The target in assay [8] is Follistatin-related protein 3 (Homo sapiens) (UniProt O95633). Kind of assay: compounds binding follistatin-related protein 3 – biochemical, small-molecule microarray, 635 nm fluorescence, primary screen (AID 1105).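 Also: score merges emission near 667 nm and signal to noise per printed spot across three slides.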 Particulars: FSTL3 binding, higher = more signal.
Sequence of Follistatin-related protein 3 (Homo sapiens) (O95633 whole entry, looked up): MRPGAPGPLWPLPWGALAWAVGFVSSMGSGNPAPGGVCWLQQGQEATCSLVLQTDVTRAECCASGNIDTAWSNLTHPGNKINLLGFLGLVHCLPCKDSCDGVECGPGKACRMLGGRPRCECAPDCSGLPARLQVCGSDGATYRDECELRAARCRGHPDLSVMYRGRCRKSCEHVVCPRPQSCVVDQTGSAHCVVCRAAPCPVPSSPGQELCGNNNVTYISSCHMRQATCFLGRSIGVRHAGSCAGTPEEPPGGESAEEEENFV
In assay [9] the target is Dickkopf-related protein 1 (Homo sapiens) (UniProt O94907). Kind of assay: small molecules binding DKK1 protein – biochemical, small-molecule microarray, 635 nm fluorescence scan, primary screen (AID 1106).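 Also: score merges emission near 667 nm with signal to noise over three replicate slides.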 Particulars: higher = more signal.
Sequence of Dickkopf-related protein 1 (Homo sapiens) (O94907 whole entry, looked up): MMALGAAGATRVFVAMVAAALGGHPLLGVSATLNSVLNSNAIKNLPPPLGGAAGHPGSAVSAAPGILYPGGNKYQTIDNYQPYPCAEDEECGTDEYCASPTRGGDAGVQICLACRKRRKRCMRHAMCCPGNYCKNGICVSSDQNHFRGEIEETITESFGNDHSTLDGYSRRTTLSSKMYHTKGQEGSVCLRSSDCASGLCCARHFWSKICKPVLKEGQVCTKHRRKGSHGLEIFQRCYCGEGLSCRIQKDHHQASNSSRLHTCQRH
Assay [10] deals with Inhibin beta A chain (activin A). Put plainly: small molecules binding activin A – biochemical, small-molecule microarray, 635 nm fluorescence scan, primary screen (AID 1107).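 Also: mouse activin A protein probed at 4.33 µg/mL on printed slides; score merges bound-protein fluorescence near 667 nm with spot signal-to-noise.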 Particulars: INHBA, higher = more signal.
The subject of assay [11] is Human papillomavirus type 1a protein E7 (residues 44-93). Kind of assay: small molecules binding HPV E7 44-93 – biochemical, small-molecule microarray, residues 44-93, 635 nm fluorescence, primary screen (AID 1108).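 Also: E7 fragment applied at 1 µg/mL in TBST for 1 h at 4 C; score combines spot fluorescence with its signal to noise ratio.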 Particulars: fluorescence 635 nm, higher = more signal.
Assay [12] is described as follows: hepatitis C replication reporter changes, two-sided – Huh7 cells, luciferase reporter, HCV replication inhibitor project, primary screen (AID 1109).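 Also: huh7 hepatoma cells harbouring a luciferase neomycin HCV replicon reporter; luciferase luminescence as measure of HCV replicon replication; test concentration not given here.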 Particulars: Huh7 HCV replicon luciferase reporter, 48 h; higher = more signal.
For assay [13], the target named is Left-right determination factor 2 (Homo sapiens) (UniProt O00292). Put plainly: small molecules binding LEFTY2 protein – biochemical, small-molecule microarray, 635 nm fluorescence scan, primary screen (AID 1110). Particulars: higher = more signal.
Sequence of Left-right determination factor 2 (Homo sapiens) (O00292 whole entry, looked up): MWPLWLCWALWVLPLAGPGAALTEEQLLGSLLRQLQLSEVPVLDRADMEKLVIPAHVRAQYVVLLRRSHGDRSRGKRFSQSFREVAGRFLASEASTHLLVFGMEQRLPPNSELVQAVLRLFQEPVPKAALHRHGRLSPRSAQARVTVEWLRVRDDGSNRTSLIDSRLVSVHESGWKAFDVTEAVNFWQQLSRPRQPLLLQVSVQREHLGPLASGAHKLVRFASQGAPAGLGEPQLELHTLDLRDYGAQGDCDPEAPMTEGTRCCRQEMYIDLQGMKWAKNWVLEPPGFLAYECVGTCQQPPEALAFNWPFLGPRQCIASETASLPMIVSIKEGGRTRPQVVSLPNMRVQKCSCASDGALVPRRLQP
Assay [14] addresses Calmodulin-1 (Homo sapiens) (UniProt P0DP23). Kind of assay: small molecules binding calmodulin-1 with EGTA – biochemical, small-molecule microarray, Cy5-labelled CALM1, profiling panel (AID 1111).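 Also: labelled calmodulin applied in Tris saline Tween buffer holding calcium plus EGTA and DTT.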 Particulars: Cy5-CALM1 binding fluorescence, higher = more signal.
Assay [15] shares this target. Kind of assay: small molecules binding Ca-loaded calmodulin-1 – biochemical, small-molecule microarray, Cy5-labelled CALM1, plus calcium, artefact control for SMM control-protein annotation, profiling panel (AID 1112).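 Also: score merges spot fluorescence with signal to noise from triplicate slides.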 Particulars: Cy5-CALM1 binding fluorescence, higher = more signal.
The nature of assay [16]: probe aWnt5a binding to arrayed compounds – biochemical, biotinylated probe, 635/667 nm fluorescence, primary screen (AID 1113).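 Also: score merges 667 nm fluorescence intensity with signal-to-noise per printed feature.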 Particulars: small-molecule microarray, higher = more signal.
Assay [17] in a line: probe aShh binding to arrayed compounds – biochemical, biotinylated probe, 635/667 nm fluorescence, primary screen (AID 1114).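 Also: probe is biotin-labelled aShh protein from a stem cell growth factor screen; measures binding of labelled protein to compounds printed on the slide; score merges feature fluorescence at 667 nm with signal-to-noise.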 Particulars: small-molecule microarray, higher = more signal.
The nature of assay [18]: probe aNog binding to arrayed compounds – biochemical, biotinylated probe, 635/667 nm fluorescence, primary screen (AID 1115).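 Also: probe is biotinylated aNog protein used at 0.15 µg/mL for 1 h at 4 C; z-score combines 667 nm fluorescence of each spot with its signal to noise.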 Particulars: small-molecule microarray, higher = more signal.
Assay [19] addresses Torsin-1A-interacting protein 1 (Homo sapiens) (UniProt Q5JTV8). Kind of assay: compound microarray binding of lysate hLAP1 – cell lysate, small-molecule microarray, COS7 lysate, 635/667 nm fluorescence, primary screen (AID 1116). Particulars: 635 nm fluorescence, higher = more signal.
The target of assay [20] is Alpha-bungarotoxin (Bungarus multicinctus) (UniProt P60615). Put plainly: compounds binding labelled alpha-BTX control protein – biochemical, small-molecule microarray, Alexa647 label, 635/667 nm fluorescence, artefact control for SMM control protein annotation, profiling panel (AID 1117). Particulars: alpha-BTX-A647 binding fluorescence, higher = more signal.
Sequence of Alpha-bungarotoxin (Bungarus multicinctus) (P60615 whole entry, looked up): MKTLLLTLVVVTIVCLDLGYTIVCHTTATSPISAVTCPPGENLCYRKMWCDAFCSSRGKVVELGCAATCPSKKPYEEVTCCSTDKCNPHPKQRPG

Sequence of Torsin-1A-interacting protein 1 (Homo sapiens) (Q5JTV8 whole entry, looked up): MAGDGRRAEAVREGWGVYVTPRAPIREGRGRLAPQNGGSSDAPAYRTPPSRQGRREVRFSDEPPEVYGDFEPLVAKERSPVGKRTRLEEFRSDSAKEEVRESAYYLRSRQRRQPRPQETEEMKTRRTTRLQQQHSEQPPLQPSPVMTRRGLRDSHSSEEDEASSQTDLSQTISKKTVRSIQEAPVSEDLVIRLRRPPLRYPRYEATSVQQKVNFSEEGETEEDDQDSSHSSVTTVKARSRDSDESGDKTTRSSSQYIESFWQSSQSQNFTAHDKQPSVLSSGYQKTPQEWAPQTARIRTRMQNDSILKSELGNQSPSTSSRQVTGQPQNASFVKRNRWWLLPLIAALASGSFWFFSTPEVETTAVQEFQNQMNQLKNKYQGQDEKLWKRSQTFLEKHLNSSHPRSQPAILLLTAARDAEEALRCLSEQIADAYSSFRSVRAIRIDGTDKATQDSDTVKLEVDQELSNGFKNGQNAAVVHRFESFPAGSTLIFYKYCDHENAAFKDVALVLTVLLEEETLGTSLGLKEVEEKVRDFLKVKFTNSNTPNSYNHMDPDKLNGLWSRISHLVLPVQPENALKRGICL

For `COC(=O)[C@@]1(Cc2ccccc2)[C@H]2c3cc(C(=O)N4CCCC4)n(Cc4ccccn4)c3C[C@H]2CN1C(=O)c1ccccc1`, the composite z-score in [1] is 1.54; in [2], 1.52; in [3] it was 1.31; in [5] it was 1.37; in assay [6] it was 1.3; in assay [7] it was 0.204. In addition, the composite z-score was 1.41 in assay [8]; 0.166 in assay [9]; 0.456 in assay [10]; 1.5 in [11]; 0.0043 in assay [13]; 1.45 in [14]. The composite z-score in assay [15] stood at 0.053; in [16] it was 0.752; in assay [17] it was 0.894; in [18], 2.25; in assay [19], 2.42; in assay [20], 0.914. Also, the z-score was -2.15 (inactive) in [4] and -1.24 in [12].

Regarding `C#C[C@@H]1Oc2ccccc2S(=O)(=O)N2CCC[C@H]12`, the composite z-score in [1] was -0.298; in assay [2], -0.105; in assay [3] it was -0.246; in assay [5] it was 0.111; in assay [6], -0.859; in assay [7], 0.304. Also, the composite z-score in [8] is -0.0777; in assay [9], 0.407; in assay [10], 0.807; in assay [11] it was -0.638; in assay [13], 0.273; in [14] it was -0.593. Moreover, the composite z-score in assay [15] is -0.867; in assay [16], 0.0391; in [17], 0.0893; in assay [18] it was 0.186; in assay [19], 0.237; in assay [20], -0.302. Further, the z-score in [4] is 0.712 (inactive); in [12] it was 0.206.

Regarding `COC(=O)[C@H]1COC(c2ccc(OCCCO)cc2)=N1`, the composite z-score in assay [1] is 1.16; in assay [2], 0.378; in assay [3] it was 1.07; in assay [5], -0.13; in assay [6], -0.882; in assay [7], -0.2. Moreover, the composite z-score was -0.576 in assay [8]; -0.59 in [9]; 1.04 in [10]; -1.8 in assay [11]; -0.365 in assay [13]; -0.545 in assay [14]. The composite z-score in assay [15] was 0.662; in assay [16], 0.0108; in assay [17] it was -0.276; in assay [18] it was 0.221; in [19], 1.94; in [20], -0.373. For the same molecule, the z-score is -0.19 (inactive) in assay [4] and 0.592 in assay [12].

For the molecule `O=C1[C@H]2[C@H]3[C@H](O)[C@H](O)CC(=NOCc4ccccc4)[C@@H]3CC[C@H]2C(=O)N1Cc1ccccc1`, the composite z-score in assay [1] is -0.935; in assay [2] it was -0.206; in assay [3], -0.571; in assay [5] it was 0.43; in [6], 0.75; in [7] it was 0.453. Moreover, the composite z-score in assay [8] is 0.58; in assay [9] it was 0.544; in assay [10] it was -0.359; in assay [11], 0.813; in assay [13], 0.509; in [14], 0.675. The composite z-score is -0.374 in assay [15]; -0.197 in assay [16]; 0.214 in assay [17]; 0.144 in assay [18]; 0.102 in assay [19]; 0.159 in assay [20]. Also, the z-score was -0.491 (inactive) in assay [4] and 0.427 in [12].

For the molecule `C=CCOC(=O)[C@H]1[C@@H]2C(=O)O[C@@H](c3ccccc3)[C@@H](c3ccccc3)N2[C@@H](c2ccc(OCCOC(=O)[C@H]3C[C@H]4C(=O)N5CCC[C@H]5C(=O)N4[C@H]3c3cccc(OCCO)c3)cc2)[C@]12C(=O)Nc1ccc(I)cc12`, the composite z-score stood at 2.03 in assay [1]; 2.12 in assay [2]; 1.36 in assay [3]; 1.4 in assay [5]; 1.37 in [6]; 1.02 in [7]. Moreover, the composite z-score in [8] was found to be 1.41; in assay [9] it was 1.22; in assay [10] it was 1.47; in assay [11], 1.43; in assay [13], 1.29; in assay [14], 2. The composite z-score amounted to 0.977 in assay [15]; 0.995 in assay [16]; 1.97 in [17]; 2.7 in [18]; 3.33 in [19]; 1.69 in assay [20]. For the same molecule, the figures for the z-score in assay [4] and in [12] were 1.1 (inactive) and -0.38, respectively.

In the case of `CCOC(=O)CCN1C(=O)[C@H]2[C@H]3[C@H](O)[C@H](O)CC(=O)[C@H]3CC[C@H]2C1=O`, the composite z-score in assay [1] was -0.0527; in [2], -0.202; in assay [3] it was -0.723; in [5] it was 0.685; in assay [6], 0.765; in [7], 0.4. Moreover, the composite z-score in [8] was 0.565; in assay [9], 0.745; in assay [10] it was -0.0903; in assay [11], 0.182; in assay [13] it was 0.412; in assay [14], 0.0492. Besides, the composite z-score in [15] is -0.375; in assay [16] it was -0.201; in assay [17] it was -0.229; in [18], -0.201; in [19] it was 0.619; in assay [20], 0.0323. For the same molecule, the results for the z-score in assay [4] and in assay [12] were -1.11 (inactive) and -1.07, respectively.

Turning to `O=C1C[C@@H](O)[C@@H](O)[C@@H]2[C@@H]3C(=O)N(c4cccc(Oc5ccccc5)c4)C(=O)[C@@H]3CC[C@@H]12`, the composite z-score in assay [1] was 0.87; in assay [2] it was -0.0115; in [3] it was -0.464; in assay [5] it was 0.806; in assay [6], 0.655; in assay [7] it was 0.387. Also, the composite z-score in assay [8] was 0.925; in assay [9] it was 0.987; in [10], -0.0789; in [11], 0.994; in [13], 0.962; in assay [14] it was 0.77. Also, the composite z-score in assay [15] is -0.261; in assay [16], -0.0327; in assay [17] it was -0.206; in assay [18], -0.4; in assay [19], 0.613; in assay [20], 0.106. Also, the z-score in assay [4] is 0.0249 (inactive); in [12] it was -0.197.

Consider `CCOC(=O)NN=C1C[C@@H](O)[C@@H](O)[C@@H]2[C@@H]3C(=O)N(C[C@@H]4CCCO4)C(=O)[C@@H]3CC[C@@H]12`, for which the composite z-score in assay [1] was 0.419; in assay [2], -0.147; in [3] it was -0.133; in assay [5], 0.137; in assay [6], 0.197; in assay [7], 0.364. The composite z-score is 0.342 in assay [8]; -0.0134 in [9]; -0.0039 in [10]; 0.396 in assay [11]; 0.238 in assay [13]; -0.375 in [14]. For the same molecule, the composite z-score was -0.32 in [15]; -0.0721 in assay [16]; -0.273 in [17]; -0.0428 in assay [18]; 0.584 in assay [19]; -0.189 in assay [20]. In addition, the values for the z-score in assay [4] and in [12] were 0.104 (inactive) and 0.353, respectively.
